Measured values published in PubChem BioAssay.
“And” between values parts separate entries of the source, which are not always exact repeats. Equal entries are not always repeated. The source made the active and inactive calls. Unless noted, how the calls were made is not given here. Starred links: 1 amine or outer side, 2 acyl side, 3 side chain; linkers in the order of their positions; H or OH if unused. Positions of bridges follow the written chain, without caps; N, C: chain ends. Non-standard residues stand in square brackets, D forms with d. Residues, ends and D or L forms follow the SMILES beside them. Chains are numbered I, II in the order given. Actinocin(9to1) = Cc1c2oc3c(C)ccc(C(=O)[*:1])c3nc-2c(C(=O)[*:2])c(N)c1=O; NMeV = CN[C@H](C(=O)O)C(C)C; Sar = CNCC(=O)O

Key:
[1] = P. berghei load reduction in hepatocytes – cell-based, HepG2, luciferase luminescence, HepG2 viability, primary screen (AID 624349; in the data active means parasite load remaining mostly below about 12%, no sharp cut-off; inactive means mostly above about 10%;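 further: 100% = mean of DMSO negative control wells on the same plate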); settings: P. berghei liver stage in HepG2, luciferase luminescence, concentration not given here; parasite load remaining: stronger effect = lower value; viability: measured here: HepG2 viability without parasites
[2] = tested on: Hepatitis C virus NS3 helicase; assay: blockers of NS3h binding to ssDNA – biochemical, fluorescence polarization, LOPAC1280 library, primary screen (AID 687035; in the data active means inhibition above about 37%); settings: Purified HCV NS3 helicase, Cy5-dT15 ssDNA binding fluorescence polarization; stronger effect = higher value; concentration not given here
[3] = compounds altering Cy5-DNA-NS3h complex signal – biochemical, LOPAC1280, artefact control for HCV NS3 helicase inhibitor project (AID 687037); settings: Cy5-DNA-NS3h complex fluorescence interference counterscreen
[4] = Wnt pathway potentiators raising nuclear beta-catenin – imaging, WNT3A-conditioned medium, mouse C2C12, NPC library, primary screen (AID 1117326; in the data active means nuclear beta-catenin stimulation mostly above about 4.2%, no sharp cut-off; inactive means mostly below about 10%); settings: stronger effect = higher value
[5] = stimulators of insulin release from INS-1E, primary screen, cell-based, 5 mM glucose, NPC library (AID 1117329;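 active means compound raises insulin release from rat beta cells at 5 mM glucose, no numeric limit stated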); settings: rat INS-1E insulin secretion, at 10 µM, stronger effect = higher value
[6] = growth inhibition of GSK3B-pretreated HCT116 cells – cell-based, CellTiter-Glo, 0.2 to 20 µM (AID 1117336;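 active means compounds lowering colon cancer cell viability after pretreatment blocking the GSK3B kinase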); settings: HCT116 viability after GSK3B inhibitor, at 20 µM, stronger effect = higher value
[7] = inhibition of endothelial tube formation, primary screen, imaging, VEGF stimulated, CD31 staining, tube area, NPC library (AID 1117340;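 active means compound that reduces growth-factor-driven endothelial tube area in a mixed cell culture, no cutoff stated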); settings: VEGF-stimulated ADSC/ECFC co-culture, at 10 µM, stronger effect = higher value
[8] = GLP1 release stimulators, primary, NCI-H716, NPC library (AID 1117341;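 active means compound raises GLP1 secretion from the human gut endocrine cells, with no numeric limit stated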); settings: NCI-H716 cells, at 10 µM, stronger effect = higher value
[9] = HCT116 colon cancer cell growth inhibition, primary screen, CellTiter-Glo luminescence, NPC library (AID 1117342;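 active means compounds that lower survival of HCT116 colon cancer cells in the luminescence readout, no numeric limit stated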); settings: at 20 µM (top of the series)
[10] = reduced SW480 viability measured with CellTiter-Glo, NPC library, primary (AID 1117343;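 active means compounds that lower viability of the colon cancer cells in the luminescence readout, with no numeric limit stated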); settings: CellTiter-Glo luminescence; at 20 µM (top of the series)
[11] = NPC library primary testing for decreased DLD-1 cell viability via CellTiter-Glo (AID 1117346;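 active means compounds that lower survival of DLD-1 colon cancer cells in the luminescence readout, no cutoff given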); settings: DLD-1 viability, CellTiter-Glo luminescence; at 20 µM (top of the series)
[12] = target: 6-phosphogluconate dehydrogenase, decarboxylating (Homo sapiens) (UniProt P52209); assay: inhibition of human phosphogluconate dehydrogenase – biochemical, recombinant enzyme, NADPH absorbance, primary screen (AID 1159550;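 active means at least 20% inhibition of 6-phosphogluconate dehydrogenase activity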); settings: recombinant 6PGD, NADPH absorbance 341 nm; at 10 µM; stronger effect = higher value
[13] = signal quenchers or enhancers, Cy5 substrate/SSB – biochemical, NIH Clinical Collection, E. coli SSB, artefact control for HCV NS3 helicase inhibitor project (AID 743268); settings: Cy5-oligo bound E. coli SSB, fluorescence interference
[14] = tested on: Hepatitis C virus NS3 helicase; assay: blockers of NS3h binding to DNA – biochemical, fluorescence polarization, NIH Clinical Collection, primary screen (AID 743270); settings: NS3 helicase binding to Cy5-dT15 DNA, stronger effect = higher value, concentration not given here
[15] = target: Single-stranded DNA-binding protein (Escherichia coli (strain K12)) (UniProt P0AGE0); assay: SSB-ssDNA binding inhibitors – biochemical, fluorescence polarization, NIH Clinical Collection, counter-screen for HCV NS3 helicase inhibitor project (AID 743271; in the data active means inhibition above about 28%); settings: E. coli SSB-DNA binding, stronger effect = higher value, concentration not given here
[16] = compounds distorting NS3 helicase fluorescence signal – biochemical, NIH Clinical Collection, artefact control for HCV NS3 helicase inhibitor project (AID 743272); settings: fluorescence interference counterscreen, HCV NS3 helicase assay; stronger effect = lower value;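 further: HCV NS3 helicase with a Cy5 labelled single stranded DNA probe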
[17] = tested on: Neuropilin-2 / VEGF-C interaction (human); assay: small molecules blocking Neuropilin-2/VEGF-C interaction – biochemical, microplate binding format, z-score (AID 743281); settings: microplate NRP2/VEGF-C binding assay; stronger effect = lower value

Chain of 6-phosphogluconate dehydrogenase, decarboxylating (Homo sapiens) (P52209 whole entry, looked up): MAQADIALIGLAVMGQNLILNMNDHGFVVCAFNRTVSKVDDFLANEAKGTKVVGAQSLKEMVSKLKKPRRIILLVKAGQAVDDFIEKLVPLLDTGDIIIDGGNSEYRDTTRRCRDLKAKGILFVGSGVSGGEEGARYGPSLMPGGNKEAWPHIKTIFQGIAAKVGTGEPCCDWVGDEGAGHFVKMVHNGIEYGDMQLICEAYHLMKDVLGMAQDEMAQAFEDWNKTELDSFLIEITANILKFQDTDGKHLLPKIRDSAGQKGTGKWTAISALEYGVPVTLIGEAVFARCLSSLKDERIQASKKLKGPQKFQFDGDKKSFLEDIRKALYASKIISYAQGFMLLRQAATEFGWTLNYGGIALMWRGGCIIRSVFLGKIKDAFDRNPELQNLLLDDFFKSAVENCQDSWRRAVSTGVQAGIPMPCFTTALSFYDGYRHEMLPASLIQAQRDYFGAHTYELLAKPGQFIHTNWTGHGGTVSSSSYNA

SMILES	parasite load remaining [1]	viability [1]	inhibition [2]	fluorescence ratio (interference) [3]	nuclear beta-catenin stimulation ([4]; at 10 µM)	nuclear beta-catenin stimulation ([4]; stimulation, at 2 µM) [%]	insulin secretion stimulation [5]	viability decrease [6]	tube area decrease [7]	GLP1 secretion stimulation [8]	inhibition of viability [9]	viability decrease (inhibition) [10]	viability decrease (inhibition) [11]	inhibition [12]	fluorescence ratio [13]	inhibition [14]	inhibition [15]	fluorescence ratio [16]	z-score [17]
CC(=O)OC(C)C[N+](C)(C)C (stereo not drawn)	94% (inactive) and 73.8% (inactive) and 58% (inactive)	94.5% and 73.8% and 92.8%	-2% (inactive)	0.9 (inactive)	1.5% (inactive)	3.2	-0.3% (inactive)	-1.9% (inactive)	4.4% (inactive)	5.7% (active)	-6.13% (inactive)	-21.3% (inactive)	-8.2% (inactive)	19.2% (inactive)					
Cc1nnc(SCC2=C(C(=O)O)N3C(=O)[C@@H](NC(=O)Cn4cnnn4)[C@H]3SC2)s1	82.1% (inactive) and 85.3% (inactive) and 68.8% (inactive)	98.8% and 78.7% and 99.1%	-3% (inactive)	0.9 (inactive)	0.1% (inactive)	0.2	-1.7% (inactive)	3.2% (inactive)	10.5% (inactive)	2.7% (inactive)	1.2% (inactive)	4.8% (inactive)	-22.3% (inactive)	1.44% (inactive)					
O=c1c(-c2ccc(O)cc2)coc2cc(O)cc(O)c12			-1% (inactive)	1 (inactive)	8.6% (inactive)	-1.1	0.8% (inactive)	36.1% (inactive)	54.6% (active)	7% (inactive)	-0.9% (inactive)	94.1% (active)	8.45% (inactive)	3.56% (inactive)					
COCCc1ccc(OCC(O)CNC(C)C)cc1 (stereo not drawn)			1% (inactive)	1 (inactive)	0.8% (inactive)	1.6	5.6% (inactive)	-27.4% (inactive)	-8.1% (inactive)	-3.5% (inactive)	12.1% (inactive)	17.2% (inactive)	-6.3% (inactive)	-13.3% (inactive)					
CCN(CC)CCNC(=O)c1ccc(NC(C)=O)cc1	46.9% (inactive)	102%	-3% (inactive)	1 (inactive)	-1.2% (inactive)	1	0.3% (inactive)	23% (inactive)	23.1% (inactive)	1.6% (inactive)	18.3% (inactive)	25.6% (inactive)	19.5% (inactive)	3.51% (inactive)					
NNc1nncc2ccccc12	83.7% (inactive) and 102% (inactive) and 72.4% (inactive)	72.8% and 96.1% and 95%	-3% (inactive)	1 (inactive)	-0.9% (inactive)	-1.5	-1.2% (inactive)	-10.3% (inactive)	5.9% (inactive)	5.2% (inactive)	4.9% (inactive)	4.9% (inactive)	-2.1% (inactive)	15.4% (inactive)					
CCn1cc(C(=O)O)c(=O)c2cc(F)c(N3CCNC(C)C3)c(F)c21 (stereo not drawn)			-1% (inactive)	1 (inactive)	1.8% (inactive)	1.2	1.7% (inactive)	15.3% (inactive)	-13.3% (inactive)	-0.4% (inactive)	0.55% (inactive)	-10.7% (inactive)	-20.1% (inactive)	-3.66% (inactive)					
Clc1ccc(C(c2ccccc2Cl)C(Cl)Cl)cc1 (stereo not drawn)	2.27% (inactive)	80.1%	-4% (inactive)	0.9 (inactive)	4.5% (inactive)	0.2	1.4% (inactive)	46.6% (inactive)	6.6% (inactive)	15.5% (inactive)	88.6% (active)	84.4% (active)	99.5% (active)	5.07% (inactive)					
CC(=O)Oc1ccccc1C(=O)O	80.4% (inactive) and 75.4% (inactive) and 33.3% (inactive)	71.3% and 95.3% and 127%	-3% (inactive)	1 (inactive)	-0.3% (inactive)	0.2	0.1% (inactive)	-8.9% (inactive)	9.2% (inactive)	-3.4% (inactive)	-5.9% (inactive)	-3.9% (inactive)	-4.2% (inactive)	15.9% (inactive)					
Cc1c2oc3c(C)ccc(C(=O)N[C@@H]4C(=O)N[C@H](C(C)C)C(=O)N5CCC[C@H]5C(=O)N(C)CC(=O)N(C)[C@@H](C(C)C)C(=O)O[C@@H]4C)c3nc-2c(C(=O)N[C@@H]2C(=O)N[C@H](C(C)C)C(=O)N3CCC[C@H]3C(=O)N(C)CC(=O)N(C)[C@@H](C(C)C)C(=O)O[C@@H]2C)c(N)c1=O (I: T[dV]P[Sar][NMeV] / II: T[dV]P[Sar][NMeV]; ester I:1-I:C, II:1-II:C; linker I:N-II:N via Actinocin(9to1))	-0.02% (inactive)	31.5%			92.5% (active)	109	1% (inactive)	-75.8% (active)	110% (active)	1.9% (inactive)	37.8% (active)	70.6% (active)	69.3% (active)	-6.87% (inactive)	0.91 (inactive)	1.53% (inactive)	2.76% (inactive)	0.93 (inactive)	-4.03 (active)
CN(C)CCCN1c2ccccc2Sc2ccc(C(F)(F)F)cc21			-5% (inactive)	1 (inactive)	41.9% (active)	3.5	5.8% (inactive)	68.5% (active)	45.1% (active)	17.9% (inactive)	88.7% (active)	137% (active)	101% (active)	1.69% (inactive)					
C[n+]1ccccc1/C=N/O	55.9% (inactive) and 86% (inactive) and 126% (inactive)	133% and 101% and 76.5%			-0.7% (inactive)	-0.6	2.2% (inactive)	15.7% (inactive)	-4.4% (inactive)	-3.1% (inactive)	1.77% (inactive)	-3.4% (inactive)	0.4% (inactive)	-6.73% (inactive)	1 (inactive)	-3.18% (inactive)	-0.48% (inactive)	0.96 (inactive)	
CS(=O)(=O)Nc1ccc([N+](=O)[O-])cc1Oc1ccccc1			-3% (inactive)	1 (inactive)	0.4% (inactive)	-0.6	0.6% (inactive)	7.2% (inactive)	11.6% (inactive)	0.1% (inactive)	15% (inactive)	10.5% (inactive)	17.8% (inactive)	11.1% (inactive)					
CCCN(CCC)C(=O)C(CCC(=O)O)NC(=O)c1ccccc1 (stereo not drawn)			-4% (inactive)	0.9 (inactive)	-0.6% (inactive)	0.3	1.3% (inactive)	-11.7% (inactive)	-25.9% (inactive)	0.4% (inactive)	-4.15% (inactive)	-0.1% (inactive)	-14.6% (inactive)	1.53% (inactive)					
NCCCCCC(=O)O	112% (inactive) and 74.1% (inactive) and 56.9% (inactive)	104% and 74.3% and 90.5%	1% (inactive)	0.9 (inactive)	2.8% (inactive)	-1	-1.3% (inactive)	-23% (inactive)	15.9% (inactive)	1.1% (inactive)	-10.8% (inactive)	9.9% (inactive)	-9.4% (inactive)	11.8% (inactive)					
NCCS	22.7% (inactive) and 38.2% (inactive)	94.3% and 106%	-2% (inactive)	1 (inactive)	0.2% (inactive)	3.8	2.9% (inactive)	-8.4% (inactive)	-3.5% (inactive)	-3.8% (inactive)	2.53% (inactive)	-332% (inactive)	-14.1% (inactive)	-14% (inactive)					
COc1ccc(CN(CCN(C)C)c2ccccn2)cc1			3% (inactive)	1 (inactive)	0.1% (inactive)	7.7	68.9% (active)	3.3% (inactive)	14.4% (inactive)	1.2% (inactive)	-7.7% (inactive)	22.5% (inactive)	-34.8% (inactive)	4.83% (inactive)					
NCCCC(=O)O				1 (inactive)	2.4% (inactive)	1.9	-0.7% (inactive)	3.2% (inactive)	12% (inactive)	1.6% (inactive)	1.3% (inactive)	10.4% (inactive)	0.95% (inactive)	15.9% (inactive)					
CC(C)COCC(CN(Cc1ccccc1)c1ccccc1)N1CCCC1 (stereo not drawn)			0% (inactive)	1 (inactive)	0.1% (inactive)	-1.8	4.8% (inactive)	98% (active)	32.8% (inactive)	4.3% (inactive)	105% (active)	117% (active)	97% (active)	1.94% (inactive)					
Clc1ccccc1C(c1ccccc1)(c1ccccc1)n1ccnc1			-2% (inactive)	1 (inactive)	1.1% (inactive)	1.7	0.9% (inactive)	110% (active)	73.1% (active)	29.1% (active)	113% (active)	132% (active)	101% (active)	-6.11% (inactive)	0.9 (inactive)	5.94% (inactive)	6.83% (inactive)	0.9 (inactive)	0.266 (inactive)
C[C@](N)(Cc1ccc(O)c(O)c1)C(=O)O			-3% (inactive)	1 (inactive)	2.9% (inactive)	1.2	1.8% (inactive)	17.5% (inactive)	1.4% (inactive)	0.4% (inactive)	5.03% (inactive)	-10% (inactive)	0.1% (inactive)	-6.99% (inactive)					
Cc1cc(C(C)(C)C)c(O)c(C)c1CC1=NCCN1			-6% (inactive)	0.9 (inactive)	1.6% (inactive)	2.7	2.1% (inactive)	5.6% (inactive)	-3.7% (inactive)	4.3% (inactive)	20.6% (inactive)	-4.2% (inactive)	-0.8% (inactive)	6.36% (inactive)					
